Compound activity (PubChem)
This is one part of a sample in which hits are shown more often than they occur.
DAT uptake mod – changed human dopamine transporter uptake under cocaine IC80 | B-score at 10 µM | 1.3% of 110,000 active | LLC-PK1 hDAT cells, [14C]-dopamine uptake with cocaine IC80; actives deviate in either direction | Q01959;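 active = Z score or B-score, a plate-position-corrected score, falls beyond the plate's 99.7% confidence bounds, in either direction; inactive = both scores lie inside the 99.7% bounds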;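 note: scored against the spread of the other compound wells on the same plate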
HePTP inhibitor – human HePTP phosphatase inhibition. P35236. recombinant HePTP phosphatase activity, OD absorbance. inhibition, % at 20 µM. 0.64% of 110,000 active; in the data active = inhibition above about 50%;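 note: plate controls were vehicle for no effect and reference inhibitor for full effect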
Target sequence (P35236 whole entry, looked up): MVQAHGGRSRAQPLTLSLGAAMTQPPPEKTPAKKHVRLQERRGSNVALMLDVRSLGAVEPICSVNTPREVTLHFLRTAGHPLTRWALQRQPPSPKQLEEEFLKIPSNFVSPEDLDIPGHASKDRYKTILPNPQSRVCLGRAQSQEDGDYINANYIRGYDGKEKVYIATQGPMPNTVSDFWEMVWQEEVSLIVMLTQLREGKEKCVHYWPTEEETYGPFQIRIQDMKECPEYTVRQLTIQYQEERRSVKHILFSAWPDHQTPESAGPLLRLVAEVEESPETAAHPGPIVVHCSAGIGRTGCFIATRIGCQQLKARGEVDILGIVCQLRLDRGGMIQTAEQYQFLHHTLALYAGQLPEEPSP
PLAP act – activators of human placental alkaline phosphatase; purified PLAP enzyme, luminescent substrate read-out; active compounds read high; 1.2% of 96,000 active; activation fold at 20 µM; in the data active = activation fold above about 2
TNAP act DEA – activates human TNAP at intermediate phosphate acceptor concentration. P05186. purified TNAP, CDP-star luminescence, 100 mM DEA, 30 min; active compounds read high; scale: 0 levamisole-inhibited, 1 vehicle-only enzyme. activation factor at 20 µM. 64,000 tested, under 10 active;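 active = activation factor of at least 2 at 20 µM, relative to controls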
D1 allo mod – D1 dopamine receptor (human) allosteric modulation. 5.9% of 58,000 active. HEK293 D1, CRE-luciferase, dopamine EC30 potentiation; actives deviate in either direction. B-score at 10 µM;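 active = luminescence count or its row- and column-corrected plate score outside the 99.7% band of the plate's sample wells, on either side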
Calb biofilm kill – kills Candida albicans biofilms; C. albicans biofilm + clotrimazole, Alamar Blue; inhibition, % at 6 µM; 0.14% of 85,000 active;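 active = inhibition above 20%; inactive = inhibition below 20%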;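 note: preformed 24 hr biofilms exposed to compound for 48 hr; 0% = biofilm without compound and 100% = blank killed by clotrimazole plus chlorhexidine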
The depositor's hits bear a star; nt = not tested or not shown.

SMILES | DAT uptake mod | HePTP inhibitor | PLAP act | TNAP act DEA | D1 allo mod | Calb biofilm kill
C=CCSc1nnc(-c2ccccc2N=Cc2c(C)[nH]n(-c3ccccc3)c2=O)c(=O)[nH]1 | -0.55 | nt | 2.2* | nt | nt | nt
CCCCOC(=O)Nc1cc(C(=O)OC)ccc1C(=O)OC | 1.7 | 6 | 0.8 | 0.9 | -7* | 3
COc1ccc(CNC(=O)c2ccc(Cl)cc2)cc1 | nt | 1 | nt | nt | nt | nt
Cc1ccc(-n2c(=O)[nH]cc(C(=O)Nc3ccc4c(c3)OCCO4)c2=O)cc1 | 0.75 | -6 | 1 | 1 | -5* | 6
COc1ccc(/C=N/Nc2ncc(Br)cn2)cc1 | nt | -6 | nt | nt | nt | nt
COc1ccc(C=C2C(=O)N(C)C(=O)N(C)C2=O)cc1O | nt | 7 | nt | nt | nt | nt
c1csc(-c2ncc3ccccn23)c1 | 0.98 | 8 | 1 | 1 | -3.8* | 10
O=C1c2ccc(Oc3ccc([N+](=O)[O-])cc3)cc2C(=O)N1c1cccnc1 | nt | 2 | nt | nt | nt | nt
O=C(Cc1cnn(-c2ccccc2)c1)c1ccc(O)c(O)c1O | 0.04 | nt | 2* | nt | nt | 9
COc1ccc(CCNC(=O)CCn2c(=O)oc3ccccc32)cc1 | 0.89 | -11 | 0.9 | 0.9 | 0.1 | 21*
O=C(Nc1ccc2c3c(cccc13)CC2)c1ccccc1I | nt | 6 | nt | nt | nt | nt
Cc1ccccc1OCc1nnc(SCC(=O)N2CCc3ccccc32)n1C | -8.6* | nt | nt | nt | nt | -1
CC(C)(C)n1nc2c(c1NC(=O)c1ccc(Br)cc1)CS(=O)C2 (stereo not drawn) | -0.9 | 2 | 1.4 | 0.9 | -0.42 | 2
CCOC(=O)/C(=N/O)C1=NC2(CCCCC2)Cc2ccccc21 | nt | -20 | nt | nt | nt | nt
O=C(Nc1ccc2c(c1)OCCO2)c1cccnc1 | 0.018 | 8 | 1 | 0.9 | -3.2* | 2
CCc1ccc(NC(=O)C(=O)NCc2ccccc2OC)cc1 | nt | -1 | nt | nt | nt | nt
Cc1ccc(NC(=O)N/C=C/c2ccco2)c(C)c1 | -0.14 | nt | 2.4* | nt | nt | nt
O=C(Nc1nccs1)C1CC(=O)N(c2ccccc2Cl)C1 (stereo not drawn) | -0.27 | nt | 1 | nt | nt | 1
Cc1cc(NC(=O)CSc2nc3ccccc3c(=O)n2Cc2ccccc2)no1 | -8.2* | 3 | 0.9 | 0.9 | 3 | 2
COC(=O)c1ccc(-n2c(C)cc(/C=C3/SC(N)=NC3=O)c2C)cc1 | nt | -9 | nt | nt | nt | nt
CCOC(=O)Cc1csc(NC(=O)c2ccc(Br)s2)n1 | 2.7* | 11 | 1.3 | 1 | -0.07 | 0
CC1CN(S(=O)(=O)c2cccc(-c3csc(-c4ccccc4)n3)c2)CC(C)O1 (stereo not drawn) | 2.4* | nt | 1.5 | nt | nt | 0
COc1ccc(OC)c(-c2csc3nnc(SCC(=O)Nc4ccc(NC(C)=O)cc4)n23)c1 | -0.16 | -18 | 1.5 | 0.9 | -1.1 | 8
Cc1onc(-c2c(F)cccc2Cl)c1C(=O)N1CCc2ccccc2C1 | 0.3 | 7 | 1.7 | 0.9 | -3.5* | 10
Cc1ccc(S(=O)(=O)Oc2ccccc2/C=C2\SC(=S)NC2=O)cc1 | nt | 3 | nt | nt | nt | nt
SMILES | DAT uptake mod | HePTP inhibitor | PLAP act | TNAP act DEA | D1 allo mod | Calb biofilm kill
CC(C)CCn1c(=O)c2ccccc2n2c(CN(C)Cc3ccccc3)nnc12 | -8.6* | 8 | 1.6 | 0.8 | 2.2 | 5
CCCCCCCCn1c(N2CCN(c3cccc(Cl)c3)CC2)nc2c1c(=O)[nH]c(=O)n2C | 1.2 | nt | 1.7 | nt | nt | -3
O=C1NC(=O)/C(=C\c2ccc(-c3ccc(C(=O)O)cc3)o2)S1 | nt | 10 | nt | nt | nt | nt
O=C1NN(c2ccc(F)cc2)C(=O)/C1=C\c1ccc(-c2cccc(C(=O)O)c2)o1 | nt | 102* | nt | nt | nt | nt
CCn1c(-c2ccccc2O)n[nH]c1=S | 0.021 | 8 | 1.7 | 0.8 | -0.032 | 5
CC(C)CC(=O)Nc1ccc(-c2nc3ccccc3s2)cc1 | nt | 2 | nt | nt | nt | nt
CS(=O)(=O)N(CC(=O)Nc1ccc(Oc2ccccc2)cc1)c1ccc(Cl)cc1 | nt | 9 | nt | nt | nt | nt
CC(=O)N(C)c1ccc(NC(=O)/C=C/c2ccccc2)cc1 | nt | 7 | nt | nt | nt | nt
C=CCOC(=O)C1=C[C@@H](c2coc3ccccc3c2=O)C[C@@H](OCCCCO)O1 | 2.8* | nt | nt | nt | nt | nt
Cc1cc(C)c(/C=c2\sc3nc4cc(Br)cnc4n3c2=O)cc1C | nt | -10 | nt | nt | nt | nt
COc1ccc(-c2cc(C(=O)Nc3ccccn3)c3ccccc3n2)cc1 | nt | 14 | nt | nt | nt | nt
Cn1c(/C(C#N)=C(\O)CN2CCN(Cc3ccccc3)CC2)nc2ccccc21 | 0.021 | 7 | 2.5* | 1 | 0.29 | 5
CCOc1ccc(C(=O)Nc2ccc(-c3nc4ccccc4s3)cc2)cc1[N+](=O)[O-] | nt | 2 | nt | nt | nt | nt
COc1ccc(N(C(=O)Cn2nnc3ccccc32)C(C(=O)NCc2ccco2)c2ccc(C)o2)cc1 (stereo not drawn) | 3.1* | 4 | 1.6 | 0.9 | -0.18 | 8
O=C1C2CC=CCC2C(=O)N1c1ncn[nH]1 (stereo not drawn) | 0.25 | nt | 2.6* | nt | nt | 6
O=C(CC1(O)C(=O)N(Cc2ccccc2)c2ccccc21)c1cccs1 (stereo not drawn) | nt | -13 | nt | nt | nt | nt
Cc1ccnc(NS(=O)(=O)c2cc(C(C)(C)C)cc(C(C)(C)C)c2)c1 | nt | -16 | nt | nt | nt | nt
CCOC(=O)N1CCN(C(=O)c2oc3ccc(S(=O)(=O)N4CCCCC4)cc3c2C)CC1 | 3* | 4 | 1.4 | 1 | 1.1 | 2
CCCCCN1C(=O)/C(=C2\SC(=S)NC2=O)c2ccccc21 | nt | -2 | nt | nt | nt | nt
COc1ccc(CNC(=O)c2c(Cl)cccc2Cl)cc1 | nt | 6 | nt | nt | nt | nt
Cc1nc(SCC(=O)Nc2ccc(N3CCOCC3)cc2)nc(C)c1C | 0.23 | nt | 1.1 | nt | nt | 5
COc1ccc(CNC(=O)CCCCCn2c(SCC#N)nc3cc4c(cc3c2=O)OCO4)cc1 | 0.49 | 8 | 2.1* | 0.9 | 0.88 | -4
O=C(c1cccc(N2C(=O)C3CC=CCC3C2=O)c1)N1CCN(c2ccccc2)CC1 (stereo not drawn) | nt | 2 | nt | 0.9 | 0.09 | 8
CCOc1ccc(C2CC(c3cccc(OC)c3)n3nc(N)nc3N2)cc1 (stereo not drawn) | 1.1 | 1 | 1.4 | 1 | 1.8 | 1
COc1ccc(-c2cc(C(=O)N3CCN(c4ccccn4)CC3)c3ccccc3n2)cc1 | 0.85 | 0 | 1 | 0.9 | -3.9 | 2
SMILES | DAT uptake mod | HePTP inhibitor | PLAP act | TNAP act DEA | D1 allo mod | Calb biofilm kill
O=C(Nc1ccccc1)Nc1nc(C(c2ccccc2)c2ccccc2)cs1 | nt | 5 | nt | nt | nt | nt
CC(=NCCCn1ccnc1)c1c(-c2ccccc2)[nH]n(-c2nc3ccccc3s2)c1=O | -0.5 | nt | 2* | nt | nt | -4
O=S(=O)(Nc1ccc(O)c(CN2CCCCC2)c1)c1ccccc1 | 1.6* | 9 | 1.2 | 1 | 0.035 | 9
Cc1ccccc1-c1nc2ccccc2c(=O)n1/N=C/c1ccccc1[N+](=O)[O-] | 1.1* | nt | 0.9 | nt | nt | nt
O=C(NCc1ccc(Cl)cc1Cl)C(=O)NC1CCCC1 | nt | 61* | nt | nt | nt | nt
Cc1nn2cc(-c3ccc(-c4ccccc4)cc3)nc2s1 | 0.98 | 9 | 1.1 | 0.9 | -4* | 4
CCCCCCCCNC(=O)CCNC(=O)c1ccc(C(C)(C)C)cc1 | -0.43 | nt | 2* | nt | nt | 3
CCc1ccc(OCc2nc(-c3ccccn3)no2)c(Br)c1 | -0.92 | 6 | 1.4 | 0.4 | -5* | 4
C=CCn1c(CSCc2ccc(C)cc2)nnc1SCC(=O)NCc1ccccc1 | 2.1* | nt | 1.8 | nt | nt | nt
Cc1nn(-c2ccccc2)c2sc(C(=O)OCN3C(=O)c4ccccc4C3=O)cc12 | -0.017 | 0 | 1.4 | 1 | 5.3* | 3
